STK33 kin inh: inhibitors of human STK33 kinase. AID 2322. 27,000 tested, 0.44% active. Q9BYT3. inhibition, % at 12.5 µM. ADP-Glo luminescence, MBP substrate; in the data active = inhibition above about 20%
ID4 binder: binds human ID4 protein on microarray; AID 624137; P47928; calls only; 31,000 tested, 1.2% active; small molecule microarray, Flag-ID4 binding, fluorescence F/B; call rule not given here;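 note: a binder raises fluorescence above local background on the spot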
Target sequence (P47928 whole entry, looked up): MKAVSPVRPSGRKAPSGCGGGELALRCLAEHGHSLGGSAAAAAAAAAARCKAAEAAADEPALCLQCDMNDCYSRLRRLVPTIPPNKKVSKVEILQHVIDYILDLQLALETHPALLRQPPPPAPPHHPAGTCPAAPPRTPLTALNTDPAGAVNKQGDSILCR
mut p53 react: mutant p53 pathway reactivation | activation, % at 9.98 µM | AID 624151 | SW480 PUMA-promoter luciferase | 28,000 tested, 1.5% active; in the data active = activation above about 52%
* marks the source's active call; other numbers are inactive results; i = inactive; ? = inconclusive; nt = not tested or not shown; + = active, no number. An excerpt weighted towards active compounds, which were near 2% of everything screened.

SMILES	STK33 kin inh	ID4 binder	mut p53 react
CCCCOC(=O)c1cc2c(cn1)[nH]c1ccccc12	-4	i	71*
CC(=O)c1ccc(NC(=O)CSc2nc3ccc(NC(=O)c4ccccc4Cl)cc3s2)cc1	7	i	81*
C[C@@H]1CN([C@@H](C)CO)C(=O)c2cc(C#Cc3ccncc3)cnc2O[C@H]1CN(C)C(=O)CN(C)C	nt	+	32
COc1ccccc1C(=O)Nc1ccc2c(c1)nc(CCNC(C)=O)n2C	0	i	131*
CC(=O)Nc1ccc(-n2c(CCC(=O)O)ccc2-c2ccc(C)cc2)cc1	3	+	-2
Cc1ccc(NC(=O)CC(C(=O)O)N(C)C)cc1 (stereo not drawn)	1	i	-5
O=c1cc(Oc2ccc(O)cc2)oc2cc(O[C@@H]3O[C@H](CO[C@@H]4O[C@H](CO)[C@@H](O)[C@H](O)[C@H]4O)[C@@H](O)[C@H](O)[C@H]3O)cc(O)c12	4	nt	6
C[C@@H]1CN([C@@H](C)CO)C(=O)c2cc(NS(C)(=O)=O)ccc2O[C@@H](C)CCCCO[C@H]1CN(C)S(=O)(=O)c1cccs1	nt	+	0
CNCCNS(=O)(=O)c1cccc2cnccc12	22*	i	-13
CNC[C@@H]1Oc2ncc(-c3ccc(OC)cc3)cc2C(=O)N([C@H](C)CO)C[C@H]1C	nt	+	23
CNC[C@H]1Oc2c(NC(=O)c3cnccn3)cccc2C(=O)N([C@H](C)CO)C[C@H]1C	nt	i	8
CC(C)(C)c1nc2scc(-c3ccc(Cl)cc3)n2n1	nt	i	17
O=C(Nc1ccc(S(=O)(=O)NCC2CCCO2)cc1)C1CCCO1 (stereo not drawn)	0	i	-1
O=C(CCCN1C(=O)c2ccccc2C1=O)Nc1ccc(Nc2ccccc2)cc1	4	i	55*
CC(=O)Nc1ccc(C(=O)Nc2ccc(OCC(=O)O)cc2)cc1	1	i	-4
C[C@@H]1CN([C@H](C)CO)C(=O)c2cc(C3=CCCCC3)cnc2O[C@H]1CN(C)Cc1ccc(C(=O)O)cc1	nt	+	4
C=C1[C@H](OC(=O)C(C)CC)[C@@H](OC(=O)C(C)C)[C@@H](O)C(C)(C)/C=C\[C@H](C)C(=O)[C@@]2(O)C[C@H](C)[C@H](O)[C@@H]2[C@H]1OC(=O)C(C)CC (stereo partly drawn)	-9	nt	nt
Cc1ccc(-c2ccc(CCC(=O)O)n2-c2ccc(N(C)C)cc2)cc1	-9	i	9
O=C(COc1ccc(Cl)cc1)Nc1cccnc1	5	i	29
O=C(c1ccc(F)cc1)n1nc(-c2ccc(Cl)cc2)nc1NCc1ccco1	-5	i	150*
C[C@@H]1CN([C@H](C)CO)C(=O)c2cc(NC(=O)CCCN(C)C)ccc2O[C@@H]1CN(C)C(=O)Nc1cccc2ccccc12	nt	i	-7
Cc1ccc(-c2noc(CCC(=O)Nc3ccccc3[N+](=O)[O-])n2)cc1	4	i	17
O=C(CSc1nc2ccccc2o1)Nc1ccc(N2CCOCC2)c(Cl)c1	0	i	96*
NCCCCCCNC(=O)[C@@H]1C[C@@H]2C(=O)NCC(=O)N2[C@@H]1c1ccc(O)cc1	nt	+	nt
O=C1O[C@H](c2ccccc2)[C@H](c2ccccc2)N2[C@H]1[C@@H](C(=O)N1CCCCCCC1)[C@]1(C(=O)Nc3ccccc31)[C@H]2c1ccc(OCCO)cc1	17	i	nt
SMILES	STK33 kin inh	ID4 binder	mut p53 react
CN(C)C(=O)[C@]1(Cc2ccccc2)N=C(c2ccc(OCCCO)cc2)O[C@@H]1c1ccccc1	-1	nt	nt
O=C(COc1ccc(Br)cc1Cl)Nc1ccccc1[N+](=O)[O-]	1	i	39
CCOc1ccc(NC(=O)CSc2nc3ccccc3o2)cc1	0	i	44
CNC[C@H]1Oc2ncc(C3=CCCC3)cc2C(=O)N([C@H](C)CO)C[C@H]1C	nt	+	1
Cc1c(C(=O)C2C(=O)C(=O)N(Cc3cccnc3)C2c2ccccn2)cnn1-c1ccccc1 (stereo not drawn)	1	+	-37
COC(=O)c1ccccc1NC(=O)c1ccc(COc2ccccc2)o1	4	i	103*
Cc1cc(C)cc(NC(=O)CN2CCC(C(N)=O)(N3CCCCC3)CC2)c1	-1	i	-13
CC(=O)c1ccc(-n2c(CCC(=O)O)ccc2-c2ccc(F)cc2)cc1	4	i	2
COc1ccc2c(=O)cc(-c3ccccc3)oc2c1	8	nt	81*
COc1ccc(C(=O)NCC(=O)Nc2cccc(C(F)(F)F)c2)cc1	-1	i	-8
CC(=O)O[C@@H]1[C@@H](O)C[C@@]2(C)C(CC[C@@H](C)C23Cc2c(O)cc4c(c2O3)CN([C@@H](CCC(=O)O)C(=O)O)C4=O)C1(C)C (stereo partly drawn)	-13	nt	-3
Cc1ccc(OCC(=O)Nc2cccc(C(=O)O)c2)c(Br)c1	2	i	-84
O=C(CSc1n[nH]c(-c2ccc(Cl)cc2Cl)n1)N1CCc2ccccc21	4	i	-15
NCCCCCNC(=O)[C@H]1C[C@H]2C(=O)NCC(=O)N2[C@H]1c1cccc(OCCO)c1	nt	i	nt
O=C(CSc1nc(-c2ccccc2)cc(=O)[nH]1)Nc1ccc(Cl)cc1	13	i	-11
CC1=CC(C)(C)N2C(=O)C(=O)c3cc(OC(=O)CN4C(=O)c5ccccc5C4=O)cc1c32	6	i	1
Cc1ccc(N2C3=C(C(=O)CC(C)(C)C3)C(c3cccs3)C3=C2CC(C)(C)CC3=O)cc1C	-1	nt	nt
COc1cccc(C(=O)Nc2ccc(NC(=O)C3CCCCC3C(=O)O)cc2)c1 (stereo not drawn)	1	+	-10
COc1cc(O)c(C(=O)/C=C/c2ccc(O)c(OC)c2)c(OC)c1	51*	nt	nt
Cc1c(C(=O)Sc2ccccc2)sc2nc(C(F)(F)F)nn12	nt	i	-4
COc1ccccc1NC(=O)c1ccc(C(C)(C)C)cc1	-1	nt	nt
CNC[C@H]1Oc2ncc(-c3ccc(OC)cc3)cc2C(=O)N([C@H](C)CO)C[C@H]1C	nt	i	nt
O=C1c2ccccc2-[n+]2ccc3c([nH]c4ccccc43)c21	5	nt	0
COc1ccc(CCNC(=S)N2CCN(C(=O)c3ccco3)CC2)cc1OC	-4	i	-11
C[C@H]1CN([C@@H](C)CO)C(=O)c2cccc(NC(=O)Nc3ccc4c(c3)OCO4)c2O[C@@H]1CN(C)C	nt	nt	58*
SMILES	STK33 kin inh	ID4 binder	mut p53 react
COc1ccc([Si](C)(C)[C@@H]2[C@@H](CCO)O[C@]3(C(=O)N(Cc4ccc(NC(C)=O)cc4)c4ccccc43)[C@H]2C)cc1	15	i	nt
C=CCNC(=O)CSc1nccc(-c2sc3sc(Br)c(C)c3c2C)n1	12	nt	nt
O=C(Nc1sc2c(c1C(=O)NCc1cccnc1)CCCC2)c1ccc(Cl)cc1	2	i	24
C[C@@H]1CN([C@H](C)CO)C(=O)c2cc(C#Cc3cccnc3)cnc2O[C@H]1CN(C)Cc1cccnc1	nt	i	7
Cc1cc(OCC(=O)Nc2cccc(NC(=O)c3cccc(Cl)c3)c2)ccc1Cl	0	i	?
CNC[C@@H]1Oc2ncc(C3=CCCC3)cc2C(=O)N([C@@H](C)CO)C[C@@H]1C	nt	i	17
CNC[C@@H]1Oc2ncc(-c3ccccc3)cc2C(=O)N([C@H](C)CO)C[C@@H]1C	-6	i	5
O=C(OCc1cccc([N+](=O)[O-])c1)c1ccc(NC(=O)c2ccco2)cc1	-5	i	70*
O=C1O[C@H](c2ccccc2)[C@H](c2ccccc2)N2[C@H]1[C@@H](C(=O)N1CCCCCCC1)[C@]1(C(=O)Nc3ccc(C#CC4(O)CCCCCC4)cc31)[C@H]2c1ccc(OCCO)cc1	18	nt	nt
C[C@@H]1CCCCO[C@H](CN(C)S(=O)(=O)c2cn(C)cn2)[C@H](C)CN([C@H](C)CO)C(=O)c2cc(NS(C)(=O)=O)ccc2O1	nt	+	-1
